Bioassay records: PubChem, several laboratories
Only some compounds are listed: those with a hit (about 2.9% of all), similar ones and a draw of the others.
14-3-3 Bad PPI: disrupts binding of bovine 14-3-3 zeta to phospho-Bad peptide; inhibition, % at 21.7 µM; 220,000 compounds, 0.71% hits; AID 781; P63103; TR-FRET 14-3-3zeta/Dy647-pBad peptide displacement, 1 h;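 active = inhibition above about 70%, limit read from the data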;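 note: 0% = full 14-3-3 plus peptide FRET controls and 100% = background without 14-3-3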
Target sequence (P63103 whole entry, looked up): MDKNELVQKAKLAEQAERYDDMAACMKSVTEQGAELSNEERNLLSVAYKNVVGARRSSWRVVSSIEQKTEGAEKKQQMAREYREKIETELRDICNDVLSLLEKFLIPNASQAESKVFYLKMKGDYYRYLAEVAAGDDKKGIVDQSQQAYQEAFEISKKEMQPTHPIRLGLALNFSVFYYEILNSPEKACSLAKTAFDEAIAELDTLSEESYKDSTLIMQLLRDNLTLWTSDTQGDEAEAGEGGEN
Hck Nef HTS: inhibitors of human Hck kinase activated by Nef. P08631. Recombinant Hck-YEEI plus Nef, Z-Lyte FRET kinase assay. inhibition, % at 20 µM. 220,000 compounds, 0.68% hits;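 active = Hck-Nef kinase inhibition above about 50%, limit read from the data; inactive = inhibition below that limit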;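 note: 0% = DMSO with Hck plus Nef and 100% = Hck alone without Nef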
Mcl-1 Bim block: disrupts Bim peptide binding to human Mcl-1; Q07820; Bead-based flow cytometry, Bim peptide-Mcl-1 binding; inhibition, % at 10 µM; 190,000 compounds, 0.1% hits; AID 1009; in the data active = inhibition above about 40%;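 note: 0% = no compound tracer wells and 100% = peptide blocker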
Target sequence (Q07820 whole entry, looked up): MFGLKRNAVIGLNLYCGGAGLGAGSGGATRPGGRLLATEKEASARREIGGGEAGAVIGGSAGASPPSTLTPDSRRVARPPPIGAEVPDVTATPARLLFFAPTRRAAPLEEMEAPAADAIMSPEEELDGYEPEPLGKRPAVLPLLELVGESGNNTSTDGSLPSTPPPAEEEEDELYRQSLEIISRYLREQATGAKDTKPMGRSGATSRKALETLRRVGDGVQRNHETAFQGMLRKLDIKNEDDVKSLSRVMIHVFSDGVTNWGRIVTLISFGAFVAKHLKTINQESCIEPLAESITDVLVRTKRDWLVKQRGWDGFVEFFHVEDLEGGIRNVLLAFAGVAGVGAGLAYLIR
Pf gametocyte: kills late stage P. falciparum gametocytes; AID 743093; 150,000 compounds, 0.065% hits; inhibition, % at 10.9 µM; P. falciparum stage V gametocytes, ATP luminescence, 24 h;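 active = inhibition above the mean plus 3 SD of compounds within the control limits, set per campaign, cut at about 38% in these data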;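 note: 0% = DMSO wells and 100% = medium only without gametocytes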
Mcl1-Bid inh: Mcl-1/Bid interaction inhibition. TR-FRET Mcl-1/Bid-Dy647 peptide binding, 1536-well. inhibition, % at 21.7 µM. 220,000 compounds, 0.97% hits. AID 1021;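 active = compounds that cut the binding signal by more than half at the single screening dose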;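 note: His-tagged Mcl-1 with europium anti-His antibody binding Bid BH3 peptide; 0% = Mcl-1 plus peptide wells and 100% = peptide-only wells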
Mcl1 Noxa PPI: disrupts binding of human Mcl-1 to Noxa peptide; AID 1022; TR-FRET Mcl-1/Noxa peptide binding, 2 h; 220,000 compounds, 1.5% hits; inhibition, % at 21.7 µM; Q07820;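 active = compounds that cut the protein-peptide binding signal by more than 50% relative to plate controls in a single-dose test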;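 note: His-tagged Mcl-1 with rhodamine Noxa BH3 peptide and terbium anti-His antibody; 0% = Mcl-1 plus Noxa peptide wells and 100% = peptide-only wells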
Hck Nef conf: Hck-Nef kinase inhibition, confirmation; 1,300 compounds, 28% hits; Recombinant Hck-YEEI:Nef, Z-Lyte FRET kinase assay; calls only at 10 µM; shares compounds with Hck Nef HTS;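 active = average inhibition of at least 50%, with Z-scores no higher than 3 in both the phospho-tyrosine peptide and fluorescence counterscreens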
* hit, by the source's call; [ ] = dose if it differs, or a comment.

Results for COc1ccc2cc(N=Cc3nc(-c4ccc(C)cc4)oc3O)cnc2c1 ?
14-3-3 Bad PPI: 35; Hck Nef HTS: 59*; Mcl-1 Bim block: -2; Mcl1-Bid inh: 47; Mcl1 Noxa PPI: 41; Hck Nef conf: inactive

How did CC(C)c1ccc(C2NC(=S)NC3=C2C(=O)CCC3)cc1 (centres undefined) do in these assays?
14-3-3 Bad PPI: -2; Hck Nef HTS: 4; Mcl-1 Bim block: 3; Pf gametocyte: 9; Mcl1-Bid inh: -8; Mcl1 Noxa PPI: -14

How did Cc1ccc(C(=O)NC2CCN(CC(=O)Nc3ccccc3Cl)CC2)cc1 do in these assays?
Pf gametocyte: -3

What do the screens show for `COc1cc(NS(=O)(=O)c2ccc(NC(=O)/C(=C/c3ccccc3Cl)NC(=O)c3ccccc3)cc2)nc(OC)n1`?
14-3-3 Bad PPI: 2; Hck Nef HTS: 21; Mcl-1 Bim block: 0; Pf gametocyte: 15; Mcl1-Bid inh: -39; Mcl1 Noxa PPI: 5

What do the screens show for `CC(C)N1CC(O)=C(c2nc3ccccc3[nH]2)C1=N`?
14-3-3 Bad PPI: 12; Hck Nef HTS: 56*; Mcl-1 Bim block: -8; Pf gametocyte: 19; Mcl1-Bid inh: -3; Mcl1 Noxa PPI: 15; Hck Nef conf: active

Results for C/C(=N/NC(=O)c1cc2ccccc2cc1O)C1C(=O)c2ccccc2C1=O ?
14-3-3 Bad PPI: 8; Hck Nef HTS: 82*; Mcl-1 Bim block: 3; Pf gametocyte: 8; Mcl1-Bid inh: 2; Mcl1 Noxa PPI: 92*; Hck Nef conf: active

Results for Cc1[nH][nH]c(=O)c1C(c1c(C)[nH][nH]c1=O)c1cn(C)c2ccccc12 ?
14-3-3 Bad PPI: -18; Hck Nef HTS: 92*; Mcl-1 Bim block: 0; Mcl1-Bid inh: -84; Mcl1 Noxa PPI: 6; Hck Nef conf: active

Results for O=c1c(-c2ccc(O)cc2)coc2cc(O)cc(O)c12 ?
14-3-3 Bad PPI: 0; Hck Nef HTS: 52*; Mcl1-Bid inh: -66; Mcl1 Noxa PPI: 2; Hck Nef conf: inactive

How did FC(F)(F)c1ccc(C2Nc3cccc4cccc(c34)N2)cc1 do in these assays?
14-3-3 Bad PPI: 0; Hck Nef HTS: 20; Mcl-1 Bim block: -2; Pf gametocyte: -6; Mcl1-Bid inh: -53; Mcl1 Noxa PPI: 27

Results for O=C(CCNc1ccc(Cl)cc1)c1cccs1 ?
14-3-3 Bad PPI: 2; Hck Nef HTS: 0; Mcl-1 Bim block: -4; Pf gametocyte: -5; Mcl1-Bid inh: -83; Mcl1 Noxa PPI: 10

Results for COC(=O)CCCC(=O)NC(C)c1cnn(-c2ccccc2C)c1C (centres undefined) ?
14-3-3 Bad PPI: -3; Hck Nef HTS: 24; Mcl-1 Bim block: -2; Pf gametocyte: 32; Mcl1-Bid inh: -27; Mcl1 Noxa PPI: 9

How did O=C1COc2ccc(C(=O)CSc3nc4ccccc4c(=O)n3-c3ccc(Cl)c(Cl)c3)cc2N1 do in these assays?
14-3-3 Bad PPI: 55; Hck Nef HTS: 64*; Mcl-1 Bim block: -1; Pf gametocyte: 0; Mcl1-Bid inh: 36; Mcl1 Noxa PPI: -52; Hck Nef conf: inactive

Results for Cc1cc(NC(=O)c2sccc2C)n(-c2cccc(Cl)c2)n1 ?
14-3-3 Bad PPI: -6; Hck Nef HTS: 0; Mcl-1 Bim block: -4; Mcl1-Bid inh: -53; Mcl1 Noxa PPI: -1

How did COc1ccc(NC(=O)c2ccc(Cc3ccc(C)cc3)o2)cc1 do in these assays?
14-3-3 Bad PPI: -8; Hck Nef HTS: 8; Mcl-1 Bim block: -9; Pf gametocyte: 0; Mcl1-Bid inh: -16; Mcl1 Noxa PPI: -5

What do the screens show for `CC(C)[C@H](CO)N(Cc1cccc(F)c1)c1nc(Nc2cccc(Cl)c2)c2ncn(C(C)C)c2n1`?
14-3-3 Bad PPI: 1; Hck Nef HTS: 68*; Mcl1-Bid inh: -22; Mcl1 Noxa PPI: -1; Hck Nef conf: active

What do the screens show for `O=C1OC(c2ccccc2)=N/C1=C\N1CCCCC1`?
14-3-3 Bad PPI: -3; Hck Nef HTS: 0; Mcl-1 Bim block: -3; Pf gametocyte: 3; Mcl1-Bid inh: -29; Mcl1 Noxa PPI: 15

Results for Cc1cc(=O)oc2c(CN3CCCCC3)c(O)c(Cl)cc12 ?
14-3-3 Bad PPI: 73*[fluorescence artefact?]; Hck Nef HTS: 125*; Mcl-1 Bim block: 0; Mcl1-Bid inh: 8; Mcl1 Noxa PPI: 0

Results for O=C(Nc1cccc(S(=O)(=O)NCc2ccco2)c1)c1cc(-c2ccccc2)nc2ccccc12 ?
14-3-3 Bad PPI: -1; Hck Nef HTS: 5; Mcl-1 Bim block: -4; Pf gametocyte: 22; Mcl1-Bid inh: -11; Mcl1 Noxa PPI: 3

How did CC/C(C)=N/Nc1nc(-c2cc3cccc(OC)c3oc2=O)cs1 do in these assays?
14-3-3 Bad PPI: -8; Hck Nef HTS: 57*; Pf gametocyte: -14; Mcl1-Bid inh: -52; Mcl1 Noxa PPI: 20; Hck Nef conf: inactive

What do the screens show for `O=C(N/N=C/c1ccc(O)cc1)c1csc2c1CCCC2`?
14-3-3 Bad PPI: -1; Hck Nef HTS: 1; Mcl-1 Bim block: -3; Pf gametocyte: 15; Mcl1-Bid inh: -24; Mcl1 Noxa PPI: 22

What do the screens show for `O=C(/C=C/c1ccco1)NC(=S)Nc1ccccc1O`?
14-3-3 Bad PPI: -1; Hck Nef HTS: 54*; Mcl-1 Bim block: 1; Pf gametocyte: 23; Mcl1-Bid inh: -82; Mcl1 Noxa PPI: 25; Hck Nef conf: active

What do the screens show for `O=C1CCCC2=C1C(c1cccc(O)c1)c1c(ccc3ncccc13)N2` (centres undefined)?
14-3-3 Bad PPI: -6; Hck Nef HTS: 65*; Mcl-1 Bim block: 3; Pf gametocyte: -3; Mcl1-Bid inh: -1; Mcl1 Noxa PPI: 12; Hck Nef conf: inactive

Results for Clc1ccc2[nH]c3c(c2c1)CCc1cn[nH]c1-3 ?
14-3-3 Bad PPI: 6; Hck Nef HTS: 60*; Mcl-1 Bim block: -1; Mcl1-Bid inh: 6; Mcl1 Noxa PPI: 23; Hck Nef conf: active

Results for COc1cc(/C=N/NC(=O)C(Cc2c[nH]c3ccccc23)NC(=O)OCC(C)C)cc([N+](=O)[O-])c1OCc1ccccc1 (centres undefined) ?
14-3-3 Bad PPI: -11; Hck Nef HTS: 17; Mcl-1 Bim block: 2; Pf gametocyte: 3; Mcl1-Bid inh: -17; Mcl1 Noxa PPI: -4

How did O=C(NCc1cccnc1)c1cccc(S(=O)(=O)N2CCCCC2)c1 do in these assays?
14-3-3 Bad PPI: -2; Hck Nef HTS: -2; Mcl-1 Bim block: -1; Mcl1-Bid inh: -19; Mcl1 Noxa PPI: -5

Results for CN1CCN(S(=O)(=O)c2ccc(NC(=O)Cc3cccs3)cc2)CC1 ?
14-3-3 Bad PPI: -6; Hck Nef HTS: 1; Mcl-1 Bim block: 0; Mcl1-Bid inh: -35; Mcl1 Noxa PPI: 13

What do the screens show for `O=C(O)CN1C(=O)/C(=C/c2ccc(SCc3ccccc3)o2)SC1=S`?
14-3-3 Bad PPI: 6; Hck Nef HTS: 73*; Mcl-1 Bim block: 2; Pf gametocyte: -2; Mcl1-Bid inh: 2; Mcl1 Noxa PPI: -18; Hck Nef conf: inactive
